Laboratory results taken from PubChem BioAssay AID463173 (ICCB-Longwood Screening Facility, Harvard Medical School, 2010).
Out of some 52,000 compounds screened, about 1,700 (3.3%) were called active. The sample holds actives, similar compounds and a random draw of the others, so the mix is not that of the screen. Values without a mark were called inactive. Cut-off read from the data, not from the text of the source: active = survival mostly below about 52% (no sharp cut-off); inactive = mostly above about 56%.

Test system: Wild type
Assay: S. aureus survival, RN4220 and DeltatarO strains – OD600, teichoic acid synthesis inhibitors, primary screen (AID 463173)
Conditions: S. aureus RN4220 wild type/DeltatarO growth, OD600, 18 h, stronger effect = lower value, screened at 18.75 µg/mL (by protocol)

Structure (SMILES)	survival
COC(=O)c1cc2oc(C)cc2n1Cc1ccc(Br)cc1F	48%
Cc1ccccc1Cn1nnc2c(=O)[nH]c(C3CCN(C(=O)c4ccc(F)cc4)CC3)nc21	74%
CC(CNC(=O)c1csc2c1CCCCC2)c1ccccc1 (configuration not stated)	0% (active)
COc1ccc(Nc2c3c(nc4ccccc24)CCC3)cc1Cl	72%
CC(=O)c1ccc(S(=O)(=O)N2CCn3cccc3C2c2ccc(F)c(F)c2)cc1 (configuration not stated)	68%
Cc1ccc(S(=O)(=O)c2nc(-c3cccs3)oc2N2CCCCC2)cc1	50%
CCOC(=O)CNC(=O)N1CCN(S(=O)(=O)c2ccc3c(ccn3C)c2)CC1	0% (active)
CC1=C(c2ccc(C(C)C)cc2)S(=O)(=O)N=C1N1CCC(C(=O)NCc2ccco2)CC1	63%
Cc1cccc(C(=O)Nc2cccc(OCc3cc(=O)n4c(C)csc4n3)c2)c1	79%
CCOC(=O)c1ccccc1NS(=O)(=O)c1c(-c2ccc(C)cc2)csc1C(=O)OC	134%
O=C(CSc1nc(=O)n(Cc2ccco2)c2c1CCC2)Nc1cccc(F)c1	72%
O=C(Nc1cc2c(cc1C(=O)c1ccccc1)OCCO2)c1ccc(Br)cc1	86%
Cc1ccc(CN2CCC(CNc3ncnc4onc(-c5ccc(F)cc5)c34)CC2)cc1	-4% (active)
COc1ccc(NS(=O)(=O)c2ccc3c(c2)n(C)c(=O)c(=O)n3C)cc1Cl	77%
Cc1ccc(CSc2cn(CCNC(=O)c3cccs3)c3ccccc23)cc1	62%
Cc1ccc(Nc2c(-c3ccc(O)cc3)nc3cccc(C)n23)cc1	91%
Cc1ccc2nc(N3CCN(c4ccccc4)CC3)c3nnnn3c2c1	78%
O=C(CN1C(=O)c2ccccc2Sc2ccc(C(=O)N3CCOCC3)cc21)Nc1ccc(Cl)cc1F	73%
Cc1ccc(F)cc1NC(=O)Cn1c(C)cc(C)c(C#N)c1=O	131%
CCCNC(=O)CN1CCN(c2ccc(NC(=O)c3ccc(OC)cc3)cc2C(=O)O)CC1	87%
CCc1ccc(NC(=O)Cn2c(=O)ccc3cc(S(=O)(=O)N4CCCC4)ccc32)cc1	148%
CCCSc1nc2sc3c(c2c(=O)n1-c1ccc(C)cc1)CCCC3	5% (active)
CC1=C(c2ccc(C)cc2)S(=O)(=O)N(Cc2ccc(C(=O)Nc3ccc(F)cc3C)cc2)C1=O	135%
Clc1ccccc1Nc1ncnc2c1nc1n2CCCCC1	0% (active)
O=C(Nc1ccc(Br)cc1F)N1CCC(CN2CCc3ccccc3C2)CC1	63%

Structure (SMILES)	survival
COc1ccc(-c2c3c(=O)n(C)c(=O)n(C)c3c3c(C)nc4ccccc4n23)cc1	74%
Cc1ccc(C)c(Nc2nc(-c3ccccc3)c3cc(Br)ccc3n2)c1	42%
Cc1c(Cl)cccc1-n1nnc(-c2nc(-c3ccc4c(c3)OCO4)no2)c1C	73%
COc1ccccc1CN1C(=O)C(=O)c2cccc(C)c21	107%
O=C(CSc1nc2ccccc2c(=O)n1Cc1ccco1)Nc1ccccc1	106%
O=C(NC1CC(=O)N(c2ccccc2)C1)c1ccc(S(=O)(=O)N2CCCC2)cc1 (configuration not stated)	133%
COc1ccc(CNC(=O)c2cccn2-c2nnc(N3CCCC3)s2)c(OC)c1	81%
Cc1cccc2c1-c1sc(C(=O)N(C)c3cccc(Cl)c3)cc1CO2	0% (active)
Cc1nc(-c2ccc(C)c(N3CCN(C(=O)Nc4ccc(Br)cc4)CC3)c2)no1	-1% (active)
Cc1ccc(Cn2c(CCNC(=O)C(C)C)nc3ccccc32)cc1	81%
COC(=O)c1nnn(-c2cccc(C)c2)c1C(=O)OC	77%
COCCCNC(=O)CCn1c(=O)c2ccccc2n(CC(=O)Nc2c(C)cc(C)cc2C)c1=O	84%
O=C(CSc1ncc(S(=O)(=O)c2ccc(Cl)cc2)c(=O)[nH]1)Nc1cccc(C(F)(F)F)c1	78%
COc1cccc(N2CC(NC(=O)C(c3ccccc3)c3ccccc3)CC2=O)c1 (configuration not stated)	65%
CCCCN(CCCC)c1nc(-c2ccccc2)nc2ccccc12	-3% (active)
CCOc1ccc(CNC(=O)CCn2nc(C)c3c(C)n(-c4ccccc4)nc3c2=O)cc1	129%
Cc1ccc(OCCCCn2cnc3ccccc32)cc1	29% (active)
COc1ccc(-c2cc(C(F)(F)F)nc(SCC(=O)NCc3ccc(OC)c(OC)c3)n2)cc1	97%
Cc1ccc(NC(=O)c2oc3ccc(S(=O)(=O)N4CCC5(CC4)OCCO5)cc3c2C)c(C)c1	143%
CCCCN(C)C(=O)c1ccc2c(=O)n3nc(Nc4cc(C)ccc4C)sc3nc2c1	140%
Cc1ccc(NC(=O)Cc2coc3ccc(C(C)C)cc23)cc1Cl	53%
CC(C)n1nnnc1SCC(=O)OC1CCCCC1	127%
Cc1csc2nc(COC(=O)c3ccccc3NC(=O)c3ccc(C(C)(C)C)cc3)cc(=O)n12	55%
CCC(Sc1nc(N)cc(=O)[nH]1)C(=O)NC(C)c1ccccc1 (configuration not stated)	103%
COc1ccc2c(c1)-c1nc(NC(=O)c3ccc(C)cc3)sc1CC2	14% (active)

Structure (SMILES)	survival
CCOC(=O)c1cnc2ccc(OC)cc2c1Nc1cccc(C(C)=O)c1	2% (active)
COc1ccc(NC(=O)c2c(NC(=O)c3ccncc3)sc3c2CCC(C(C)(C)C)C3)cc1 (configuration not stated)	47%
COc1ccc(C(=O)N2c3ccccc3C(C)(c3ccc(Cl)cc3)CC2(C)C)cc1 (configuration not stated)	6% (active)
CCOC(=O)c1ccc(-n2c(C)nc3c(cnn3-c3ccc(Cl)cc3)c2=O)cc1	71%
O=S(=O)(c1ccc(-c2csc(=Nc3ccc(F)cc3)n2CCCCCCO)cc1)N1CCCC1	55%
CC1CCN(S(=O)(=O)c2ccc3c(c2)N(CC(=O)NCCN(C)C)C(=O)CO3)CC1	76%
CCOc1ccc(-c2nnc(SCC(=O)NCCc3ccccc3)nc2-c2ccc(OCC)cc2)cc1	73%
CCC(=O)Oc1c(Sc2ccc(C)cc2)c(C)nn1-c1ccccc1	55%
CCOc1ccccc1CNC(=O)C(CC)n1nc(C)c2c(C)n(-c3ccccc3)nc2c1=O (configuration not stated)	88%
COc1ccc(CC(=O)Nc2sc3c(c2C(=O)Nc2ccc(C)cc2)CCCCC3)cc1	136%
CCC(C(=O)Nc1ccccc1OC)n1c(C(=O)OC)cc2sc(Cl)cc21 (configuration not stated)	0% (active)
CCC(=O)N1CCc2cc(S(=O)(=O)NC(CC(C)C)C(=O)Nc3ccc(CC)cc3)ccc21 (configuration not stated)	84%
CCOc1ccc(-c2c(C)nn3c(C)c(C(=O)NC(C)c4ccccc4)cnc23)cc1OCC (configuration not stated)	75%
CCc1ccc(NC(=O)CN(c2ccc(C)cc2)S(=O)(=O)c2c(C)nn(C)c2C)cc1	76%
CCn1ccc2cc(S(=O)(=O)N3CCCN(C(=O)Nc4ccc(C)cc4Cl)CC3)ccc21	63%
CCCCN(CCCC)c1ncnc2c1cnn2-c1cccc(C)c1	91%
CCOc1ccc(CNS(=O)(=O)c2ccc3[nH]c(=O)ccc3c2)cc1	80%
CC(C)CCNC(=O)CN1C(=O)CCn2nc(-c3cn(C)c4ccccc34)cc21	87%
O=C(CSc1ncc2c(n1)-c1cc(Cl)ccc1N(Cc1ccccc1)S2(=O)=O)NCCc1ccccc1	113%
COc1ccccc1-c1c(C)nn2c(-c3ccccc3)cc(-c3ccccc3)nc12	77%
CN(C)c1ccc(/C=C(\C#N)c2nc(-c3ccc(Cl)c(Cl)c3)cs2)cc1	89%
Cc1c(C(=O)NCc2ccccc2Br)oc2c1-c1[nH]ncc1CC2	82%
COc1cccc(NC(=O)C2CCCN(c3ncnc4onc(C)c34)C2)c1 (configuration not stated)	72%
O=C(CCC(=O)N1CC2CCCN2c2ccccc21)NCc1ccccc1 (configuration not stated)	88%
COc1ccc(Cl)cc1NC(=O)Cn1nc(C(F)(F)F)c2c1CCCC2	9% (active)

Structure (SMILES)	survival
O=c1oc2ccccc2n1CCCOc1ccccc1Cl	0% (active)
CCOC(=O)c1ccc(CN(Cc2ccc(Cl)cc2Cl)S(=O)(=O)c2cccc(Cl)c2)cc1	73%
Cc1ccc(N2CCN(S(=O)(=O)c3ccc4[nH]c5c(c4c3)CCCCC5)CC2)c(C)c1	135%
COc1cccc(OCc2nc3ccccc3n2Cc2ccccc2C)c1	87%
Cc1ccc(-c2nc(-c3cc4cccc(OCc5cccc(C)c5)c4oc3=O)no2)cc1	71%
CCN(C(=O)Cn1nc(Cc2cccnc2)c2ccccc2c1=O)c1cc(C)ccc1C	83%
COC(=O)c1c(NC(=O)/C(C#N)=C/c2ccc(OC)cc2)sc2c1C(C(=O)OC)CC2 (configuration not stated)	71%
O=C(CSCc1ccccc1Cl)N/N=C/c1ccc(O)cc1O	122%
COc1ccc(C(=O)Nc2ccc(-c3nnc4n3CCCCC4)cc2)cc1OC	65%
COc1ccc(-c2ccc(/C=N/NC(N)=O)o2)cc1	114%
COc1cc(NC(=O)Cc2c(C(=O)O)c(C)cn2C)cc(OC)c1	99%
Cc1nnc(NC(=O)CSc2nccn2Cc2ccc(F)cc2)s1	-2% (active)
Cc1ccc(NC(=O)Cn2cc(C#N)c3ccccc32)cc1	113%
Cc1cc(C)n(-c2nc3cc(Cl)ccc3nc2N2CCN(c3cccc(C)c3C)CC2)n1	-1% (active)
Clc1cccc(C2=NC(c3cccs3)=Nc3ccc(Br)cc3N2)c1	79%
Cc1ccc(CNC(=O)CN2Cc3ccccc3C2=O)cc1	76%
Cc1ccc(N2CC(NC(=O)Cc3cccs3)CC2=O)cc1 (configuration not stated)	0% (active)
Cc1ccn2c(Nc3ccccc3C)c(-c3ccccc3)nc2c1	-3% (active)
COc1cc(NC(=O)Cn2cc(S(=O)(=O)c3ccccc3)c(=O)c3ccccc32)cc(OC)c1	78%
COc1ccc2[nH]c(=O)c(CN(C(=O)Nc3ccccc3)C3CCCC3)cc2c1	103%
COc1ccc(N2CCN(CCCNC(=O)c3cnn(-c4ccc(F)cc4)c3-n3cccc3)CC2)cc1	77%
CCOC(=O)c1cnc2c(ccc3ccccc32)c1Nc1ccccc1OC	69%
